Results on 40 compounds are retold here after PubChem BioAssay (EPA / NIEHS).

Calls of active or inactive are those of the source. The calls were made as follows: active = hit-call score of the fitted dose curve at least 0.9, where 1 is the maximum; inactive = score below 0.9.

A short description of this assay: APR_HepG2_MitoMass_1hr: Apredica 1-hour HepG2 Assay for Mitochondrial Mass (AID 2282674). To be noted: high-content imaging, actives raise or lower the signal. As to the method: APR_HepG2_1hr is a cell-based, multiplexed-readout assay that uses HepG2, a human liver cell line, with measurements taken at 1 hour after chemical dosing in a 384-well plate.APR_HepG2_MitoMass_1hr is one of 10 assay component(s) measured or calculated from the APR_HepG2_1hr assay. It is designed to make measurements of cell phenotype, a form of morphology reporter, as detected with fluorescence intensity signals by HCS Fluorescent Imaging technology.Data from the assay component APR_HepG2_MitoMass_1hr was analyzed into 1 assay endpoint. This assay endpoint, APR_HepG2_MitoMass_1hr, was analyzed with bidirectional fitting relative to DMSO as the negative control and baseline of activity. Using a type of morphology reporter, gain or loss-of-signal activity can be used to understand changes in the signaling. Furthermore, this assay endpoint can be referred to as a primary readout, because this assay has produced multiple assay endpoints where this one serves a signaling function. To generalize the intended target to other relatable targets, this assay endpoint is annotated to the cell morphology intended target family, where the subfamily is organelle conformation.
Cells were treated with dimethyl sulfoxide (DMSO) as a solvent control at a final concentration of 0.5% v/v or with compounds in DMSO with a resulting final DMSO concentration of 0.5% v/v. Compound treatment was done at concentrations of 0.39, 0.78, 1.56, 3.12, 6.24, 12.5, 25, 50, 100, and 200 uM in duplicate on each plate. Cells were treated with compounds for 1, 24, or 72 hr. Carbonyl […] m-chloro-phenylhydrazone (CCCP) and taxol were used as positive controls for mitochondrial function and cytoskeletal stability, respectively; DMSO served as the negative control for this experiment. Cells were fixed by the direct addition of 50 uL formaldehyde in Hank's Balanced Salt Solution (HBSS) to a final concentration of 3.7%. After incubation in the fixation medium for 30 min at room temperature (293-298 K), cells were rinsed twice with HBSS and treated with cell permeabilization buffer (16 uL of 0.5% Triton X-100) for 10 min at room temperature (293-298 K) before labeling. For mitochondrial membrane potential and mitochondrial measurements, pre-fixed cells were incubated with 50 uL of MitoTracker Red CMXRos (Invitrogen) at a concentration of 250 nM for 30 min before fixation. In the remaining cases, post-fixed cells were labeled by incubation with a multiplexed mixture of primary antibodies in HBSS for 60 min at room temperature (293-298 K) to detect immunoreactivity of c-Jun (1:500), phospho-histone H3 (1:100), phospho-histone H2A.x (1:200), p53 (1:400), alpha-tubulin (1:200) and Hoechst 33342 (2 ug/mL). Cells were labeled for multiplexed imaging on two separate plates: a) Hoechst 33342, MitoTracker Red, phospho-histone H3, and alpha-tubulin, and b) Hoechst 33342, phospho-histone H2A.x, and c-Jun. A final rinse with HBSS (50 uL) was performed before analysis. The primary and secondary antibodies for the proteins were phospho-histone H3 (rabbit anti-phospho-histone H3 and FITC-donkey anti-rabbit IgG), phospho-histone H2A.x (mouse anti-phospho-histone H2A.x and FITC-donkey anti-mouse IgG), c-Jun (rabbit anti-phospho-c-Jun and Cy3-donkey anti-rabbit IgG), p53 (sheep anti-p53 and Cy5-donkey anti-sheep IgG), alpha-tubulin (mouse anti-alpha-tubulin and Cy5-donkey anti-mouse IgG). These antibodies are available as the CellCiphr HepG2 assay kit (Millipore).Digital images of each well were captured using a Cellomics ArrayScan VTI (Thermo Scientific Cellomics) (0.8 NA objective, 0.63x optical coupler, and XF-93 filter set) at 20x magnification. The images were acquired using the autofocus feature of the ArrayScan instrument, which entails the following steps. First, the camera focuses on channel 1 (Hoechst 33342), where nuclei are identified. Second, a Z offset of 1 um is used for capturing mitochondria (MitoTracker Red). Third, a Z offset of -2 um is used for capturing the cytoskeleton (tubulin). […]
As to `CC(C)[C@H](C(=O)O[C@H](C#N)c1cccc(Oc2ccccc2)c1)c1ccc(Cl)cc1`, the call was inactive.

Turning to `CCC(=NOC/C=C/Cl)C1=C(O)CC(C2CCOCC2)CC1=O` (stereo not given), the outcome was inactive.

Turning to `CCC(=O)Nc1ccc(Cl)c(Cl)c1`, the result was inactive.

`C#CCC1=C(C)C(OC(=O)C2C(C=C(C)C)C2(C)C)CC1=O` (stereo not given): the compound was called inactive.

Take `CCCCN(CC)c1c([N+](=O)[O-])cc(C(F)(F)F)cc1[N+](=O)[O-]`: the call was inactive.

For the compound `O=[N+]([O-])c1cc(C(F)(F)F)c(Cl)c([N+](=O)[O-])c1Nc1ncc(C(F)(F)F)cc1Cl`, the AC50 (commonly the concentration at which the activity in the assay is half-maximal) was 103 µM (active).

As for `CCCOc1nn(C(=O)NS(=O)(=O)c2ccccc2C(=O)OC)c(=O)n1C`, the call was inactive.

With `CCCSP(=O)(OCC)SCCC`, the outcome was inactive.

For `CN(C)[C@@H]1C(=O)C(C(N)=O)=C(O)[C@@]2(O)C(=O)C3=C(O)c4c(O)cccc4[C@@](C)(O)[C@H]3[C@H](O)[C@@H]12`, the compound was called inactive.

As to `COP(=O)(OC)OC(Br)C(Cl)(Cl)Br` (stereo not given), the result was inactive.

For the compound `CCCOCC(=Nc1ccc(Cl)cc1C(F)(F)F)n1ccnc1`, the result was inactive.

Consider `CNc1cnn(-c2cccc(C(F)(F)F)c2)c(=O)c1Cl`, for which the outcome was inactive.

For the compound `CC(C)=CC1C(C(=O)OCN2C(=O)C3=C(CCCC3)C2=O)C1(C)C` (stereo not given), the compound was classed as inactive.

Regarding `COc1cc(OC)nc(Sc2cccc(Cl)c2C(=O)O)n1`, the compound was called inactive.

Turning to `CC(C1CC1)C(O)(Cn1cncn1)c1ccc(Cl)cc1` (stereo not given), the outcome was inactive.

On to `CCOP(=S)(OCC)Oc1cc(C)nc(C(C)C)n1`, for which the outcome was inactive.

With `CN(C)NC(=O)CCC(=O)O`, the result was inactive.

As to `Cc1nn(-c2cc(NS(C)(=O)=O)c(Cl)cc2Cl)c(=O)n1C(F)F`, the outcome was inactive.

`C[N+]1(C)CCCCC1`: the compound was classed as inactive.

Turning to `CCCCOC(=O)c1ccccc1C(=O)O`, the compound was called inactive.

For the compound `COP(=O)(NC(C)=O)SC` (stereo not given), the outcome was inactive.

Take `CSc1nnc(C(C)(C)C)c(=O)n1N`: the compound was classed as inactive.

Consider `CCOC(=O)CC(SP(=O)(OC)OC)C(=O)OCC` (stereo not given), for which the result was inactive.

Take `CC(COc1ccc(Oc2ccccc2)cc1)Oc1ccccn1` (stereo not given): the compound was classed as inactive.

For `CCOP(=S)(Oc1cnc(C(C)(C)C)nc1)OC(C)C` (stereo not given), the result was inactive.

`C#CC(C)(C)NC(=O)c1cc(Cl)cc(Cl)c1`: the call was inactive.

On to `CCOC(=O)COc1cc(-c2nn(C)c(OC(F)F)c2Cl)c(F)cc1Cl`, for which the call was inactive.

On to `CON=C(C(=O)OC)c1ccccc1CON=C(C)c1cccc(C(F)(F)F)c1`, for which the result was inactive.

With `CNC(=O)ON=C(SC)C(=O)N(C)C`, the result was inactive.

As for `CCOP(=S)(OCC)Oc1ccc2c(C)c(Cl)c(=O)oc2c1`, the outcome was inactive.

For `CCOP(=O)(OCC)Oc1cc(C)nc(C(C)C)n1`, the compound was classed as inactive.

Regarding `CCc1cccc(CC)c1N(COC)C(=O)CCl`, the compound was classed as inactive.

Take `CSc1nc(NC(C)C)nc(NC(C)C)n1`: the outcome was inactive.

`COc1ccc(C(=CC(=O)N2CCOCC2)c2ccc(Cl)cc2)cc1OC`: the compound was called inactive.

On to `CCCSP(=O)(OCC)Oc1ccc(Br)cc1Cl` (stereo not given), for which the compound was called inactive.

As to `CC[C@H](C)[C@H]1O[C@]2(C=C[C@@H]1C)C[C@@H]1C[C@@H](C/C=C(\C)[C@@H](O[C@H]3C[C@H](OC)[C@@H](O[C@H]4C[C@H](OC)[C@@H](NC)[C@H](C)O4)[C@H](C)O3)[C@@H](C)/C=C/C=C3\CO[C@@H]4[C@H](O)C(C)=C[C@@H](C(=O)O1)[C@]34O)O2`, the compound was called inactive.

As to `CCCCSP(=O)(SCCCC)SCCCC`, the compound was called inactive.

Take `Nc1nc(N)nc(NC2CC2)n1`: the outcome was inactive.

Consider `CSC1=N[C@@](C)(c2ccccc2)C(=O)N1Nc1ccccc1`, for which the outcome was inactive.

For `CC(Oc1cccc(Cl)c1)C(=O)O` (stereo not given), the result was inactive.
